# Screens from PubChem BioAssay.
# esBAF inh = Bmi1 luciferase reporter increase in mESCs, primary screen, esBAF inhibitor project, mouse ES cells, Bmi1 luciferase knock-in, single point; reporter increase, % at 12.5 µM; 2% of 350,000 active; 24 h; 100% = twice the neutral-well signal; in the data active = activation above about 40%; inconclusive = no clear call, values can overlap the other calls;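 also: 0% = median of the plate's neutral control wells and 100% = double that signal; a rise in the Bmi1 reporter signal indicates esBAF inhibition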
# Vif inh = HIV Vif self-association inhibitors, primary screen, imaging, HEK293T, single point; inhibition, % at 7.49 µM; HEK293T cells, Vif self-association by quenched fluorescence, 24 h; 0.35% of 340,000 active; in the data active = inhibition above about 50%, passing the limit was not always enough; inconclusive = no clear call, values can overlap the other calls; inactive = below about 31%
# SMARCA2 activ = SMARCA2 (BRM) function activators, primary screen, cell-based, luminescence, high throughput | MG213 cells, MMTV-luciferase reporter, dexamethasone, overnight | 1% of 370,000 active | activation, % at 9.1 µM; in the data active = activation above about 7.8%;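 also: 0% = vehicle wells and 100% = reference activator wells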
# NR3A LBD binder = binders of NR3A ligand-binding domain, primary screen, biophysical, differential scanning fluorimetry, uHTS. NR3A LBD differential scanning fluorimetry, Tm shift; 0% = protein alone, 100% = glycine-bound protein. 2.5% of 340,000 active. AID 1259313, 2017. Tm shift relative to glycine control, % at 25 µM. Glutamate receptor ionotropic, NMDA 3A (GRIN3A) ligand-binding domain;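 active = melting temperature shift of at least 10% of the positive control shift, at one fixed dose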
# SKN-1 inh = suppressors of acrylamide-induced Pgst-4::GFP reporter in worms, primary screen, SKN-1 inhibitor project, whole organism, uHTS, GFP/RFP fluorescence ratio, strain VP596 | inhibition, % at 21.8 µM | C. elegans VP596 Pgst-4::GFP/RFP ratio, 24 h | 0.49% of 360,000 active;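 active = interference check ratio from 0.5 to 1.5 plus GFP to RFP signal ratio inhibition reaching or exceeding a fixed threshold, cut at about 30% in these data, passing the limit was not always enough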
# NadD inh = inhibitors of S. aureus NadD, primary screen, biochemical, colorimetric, uHTS. inhibition, % at 20 µM. purified NadD enzyme, colorimetric absorbance read-out. 0.78% of 360,000 active. Nicotinate-nucleotide adenylyltransferase NadD (Staphylococcus aureus N315); in the data active = inhibition above about 26%
# Active calls of the source: *; i = inactive; ? = inconclusive; . = no result given. Most compounds without a hit are left out; they make up all but 5.2% or so of the library.
SMILES,esBAF inh,Vif inh,SMARCA2 activ,NR3A LBD binder,SKN-1 inh,NadD inh
CCN(CCCNc1cc2c(c(N)c1S(=O)(=O)O)C(=O)c1ccccc1C2=O)c1ccccc1,.,-4,1,.,15,52*
CC(=O)Nc1ccc(S(=O)(=O)Nc2nc3ccccc3nc2Nc2ccc(S(N)(=O)=O)cc2)cc1,.,1,2,27*,12,4
COc1ccc2c(c1)CCc1c(C(=O)N(C)c3ccccc3)noc1-2,56*,-6,0,-1,4,-8
COc1cc(/C=C(\C#N)c2nc3ccccc3[nH]2)ccc1OC(=O)c1ccco1,.,-1,2,9,11,18
O=C(NCc1cccs1)c1cccc(Nc2nc3ccc(Br)cc3[nH]2)c1,5,7,-1,11*,-7,9
C[C@H]1CN([C@@H](C)CO)C(=O)c2cc(Br)cnc2O[C@H]1CN(C)C(=O)c1ccccc1F,3,.,.,.,.,.
O=C(N/N=C/c1ccccc1Cl)c1[nH]c2ccc(Br)cc2c1-c1ccccc1,.,2,0,29*,10,19
COc1ccc(S(=O)(=O)N2CCOCC2)cc1NC(=O)COC(=O)CCOc1ccc(C)cc1,-2,-1,-2,2,5,-6
COc1ccc2c(c1)CC/C(=C\Nc1ccc3c(c1)OCO3)C2=O,53*,.,5,2,3,-5
CCCc1cc(-c2[nH]ncc2-c2ccc(C(=O)OCC)o2)c(O)cc1O,4,-13,-4,-1,3,10
Cc1ccc(S(=O)(=O)N(C)C[C@H]2Oc3ccc(NS(=O)(=O)c4ccccc4)cc3CC(=O)N([C@H](C)CO)C[C@H]2C)cc1,-1,.,.,.,.,.
O=C(N[C@H]1C=C[C@@H](CC(=O)N2CCc3ccccc3C2)O[C@@H]1CO)C1CCC1,-3,.,.,.,.,.
CCN(Cc1ccccc1)c1ccc(/C=N/NS(=O)(=O)c2ccc(C)c([N+](=O)[O-])c2)cc1,.,4,-3,18*,-11,12
CN1C(=O)c2cc(NC(=O)c3ccc(F)cc3)ccc2OC[C@@H]2O[C@H](CC(=O)O)CC[C@@H]21,-1,.,.,.,.,.
O=C(Nc1ccc(Nc2ccccc2)cc1)c1ccc(Cl)cc1[N+](=O)[O-],-8,19,-2,12*,-6,-11
Cc1ccc(-c2nc3ccc(Cl)cn3c2Cc2cccc(Cl)c2)cc1,50*,.,1,.,1,14
c1ccc2c(c1)OCc1cn[nH]c1-2,1,9,-1,0,1,-7
O=S(=O)(c1ccccc1F)N1CC[C@@H]2[C@H]1c1cc(-c3ccccc3F)ccc1N[C@@H]2CO,-4,.,.,.,.,.
COc1ccc(S(=O)(=O)N[C@@H]2CC[C@@H](CC(=O)NCCc3ccccc3)O[C@H]2CO)cc1,0,.,.,.,.,.
CC1(C)CC(=O)c2c(O)cc(OCc3ccc(Br)cc3)cc2O1,67*,-1,4,-2,-8,-3
COCC(=O)Nc1sc2c(c1C(=O)OC)CCCC2,-3,0,1,-1,34*,1
CC(=O)Nc1ccc(CCNC(=O)c2ccc3ccccc3c2O)cc1,.,-12,1,24*,2,-5
O=C(CN1C(=O)C2C3C=CC(C3)C2C1=O)Nc1ccc2c(c1)OCCO2 (stereo not given),41*,.,-1,2,-4,-1
CCC1CCC(NC(=O)Nc2cccc(OC)c2)CC1 (stereo not given),83*,2,7,-4,4,-5
CCC(=O)Oc1c(S(=O)(=O)c2ccc(C)cc2)c(C)nn1C(C)(C)C,-5,19,-1,15*,12,-1
SMILES,esBAF inh,Vif inh,SMARCA2 activ,NR3A LBD binder,SKN-1 inh,NadD inh
Cn1c(=O)c(C(=O)Nc2ncccc2O)c(O)c2ccccc21,36,6,2,-1,0,9
CN(Cc1c(C(=O)N/N=C/c2ccccc2F)nnn1-c1nonc1N)c1ccccc1,-4,9,-2,12*,11,13
COc1ccc2cc(C(=O)Nc3ccc(F)cc3)sc(=O)c2c1OC,10,11,0,21*,25,5
CCC(=O)N1[C@H](CN(C)C(C)=O)[C@H](c2ccc(-c3cccc(F)c3)cc2)[C@@H]1CO,-5,.,.,.,.,.
Cc1cccnc1Nc1nc(-c2ccc(O)cc2O)cs1,31,-30,5,25*,18,8
CCC(=O)N1C[C@@H](O)COC[C@H]2O[C@@H](CC(=O)NCc3cc(F)cc(F)c3)CC[C@@H]21,2,.,.,.,.,.
O=C(NCC1CCCCC1)c1cc2ccccc2cc1O,54*,-7,-5,8,-11,-7
COc1cccc(OC)c1C(=O)Nn1c(C2CCC2)nc2ccccc2c1=O,-3,32,-2,-1,-2,-12
COc1ccc(Cl)cc1C(=O)NC(=S)Nc1nc(C)cc(C)n1,1,-2,6,-1,0,4
O=C(Nc1nccs1)c1sc2cc(Cl)ccc2c1Cl,57*,-7,4,1,5,11
CN(C)C(=O)[C@@H]1[C@@H](CO)[C@@H]2Cn3c(ccc(C4=CCCC4)c3=O)[C@H]1N2Cc1cccnc1,0,.,.,.,.,.
CC(C)C#Cc1ccc([C@@H]2[C@@H](C#N)N(C(=O)CN(C)C)[C@H]2CO)cc1,-2,.,.,.,.,.
Cc1ccc(NC(=O)CCCNC(=O)c2ccc(Cl)cc2)nc1,52*,-4,2,-1,5,1
CSc1ccccc1-c1nnc(-c2ccccc2)o1,43*,.,7,-2,1,-6
COc1ccccc1-c1cn(CC[C@@H]2CC[C@@H](NC(=O)C3CC3)[C@@H](CO)O2)nn1,1,.,.,.,.,.
Cc1cc(-c2ccncc2)n2ncc(-c3ccccc3)c2n1,17,14,6,.,2,-5
COc1ccc(/C=C/C2=NC(=C\N(C)C)/C(=O)O2)cc1,51*,-4,5,1,-13,-15
C=CCNC(=O)c1cnc2n(c1=O)CCS2,1,19,7.9*,-1,4,0
Cc1ccc(-c2nnc(-c3ccc4ccccc4c3)o2)cc1,54*,10,3,-6,4,-5
Cn1c(SCc2ccc(C(C)(C)C)cc2)nnc1-c1ccco1,.,.,-2,.,.,.
CCOC(=O)c1sc(N(Cc2ccccc2)C(=O)COC(=O)c2ccc(O)cc2)nc1C,.,-1,-4,29*,4,2
